Among the data in PubChem BioAssay are composite z-score values, retold here.

This assay in a line: small-molecule binders of probe aInhba, primary screen, biochemical, small-molecule microarray, 635/667 nm fluorescence (AID 1148).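 Further: score merges 667nm spot fluorescence with signal-to-noise for antibody binding to printed compounds.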 To be noted: higher = more signal.
`COc1ccc([Si](C)(C)[C@@H]2[C@@H](CCO)O[C@]3(C(=O)N(Cc4cccc(N5CCOC5=O)c4)c4ccccc43)[C@H]2C)cc1` displayed a composite z-score of 0.0569.

With `COCCOC(=O)N1C(=O)[C@@]2(c3ccccc31)[C@H](C(N)=O)[C@H]1C(=O)O[C@H](c3ccccc3)[C@H](c3ccccc3)N1[C@@H]2c1ccc(O)cc1`, the composite z-score is -0.204.

Take `O=C1C[C@@](C(=O)NCc2ccccc2)(c2ccc([N+](=O)[O-])cc2)[C@@H](c2ccc(CO)cc2)N1CC12CC3CC(CC(C3)C1)C2`: the composite z-score is -0.189.

The compound `COCC(=C=CC[C@H](O)c1cccc(OCCO)c1)CCO` displayed a composite z-score of -0.12.

The compound `COCCCNC(=O)[C@@]1(Cc2ccccc2CN=[N+]=[N-])N=C(c2ccc(OCCCO)cc2)O[C@H]1c1ccccc1CN=[N+]=[N-]` came in with a composite z-score of -0.0195.

Consider `COC(=O)[C@]1(Cc2ccccc2)N=C(c2ccc(OCCCO)cc2)O[C@@H]1c1ccccc1N=[N+]=[N-]`, for which the composite z-score is -0.0221.

The compound `COC(=O)[C@@]1(Cc2ccc(F)cc2)[C@H]2c3cc(C(=O)N(C)C)n(Cc4ccc(C)o4)c3C[C@H]2CN1C(=O)c1ccccc1` gave a composite z-score of 1.7.

The compound `CC(C)=CCCC(C)=CC(O)C1C=CC2C(=O)N(c3ccccc3)C(=O)C2N1Nc1ccc(C(C)C)cc1` (configuration not stated) returned a composite z-score of -0.0087.

Regarding `COc1ccccc1CN1C(=O)c2ccccc2[C@@H](C(=O)NCc2ccccc2)[C@@H]1c1ccc(CO)cc1`, the composite z-score was -0.176.

For the compound `CC#CC(=O)Oc1ccc(Br)cc1C=CC(=O)OCC`, the composite z-score came out at 0.248.

Turning to `O=C(NC1CC1)[C@@H]1c2ccccc2C(=O)N(C2Cc3ccccc3C2)[C@H]1c1ccc(CO)cc1`, the composite z-score was 0.116.

`COCCCNC(=O)[C@@H]1c2ccccc2C(=O)N(Cc2ccccc2OC)[C@H]1c1ccc(CO)cc1` had a composite z-score of -0.0136.

Compound `O=C(O)[C@H](Cc1ccccc1)n1cc(-c2ccccc2)nn1` displayed a composite z-score of -0.0494.

Consider `C=CC[C@]1(C(=O)NCc2ccccc2)N=C(c2ccc(OCCCO)cc2)O[C@H]1c1ccccc1CN=[N+]=[N-]`, for which the composite z-score was found to be 0.682.

The compound `CN1C(=O)C2C=CC(C(O)c3ccc(F)cc3)N(N(c3ccccc3)c3ccccc3)C2C1=O` (configuration not stated) yielded a composite z-score of 0.0047.

`C=CCC(OC(C)=O)[C@@H]1[C@@H](N(Cc2ccc(-c3cccc(C(F)(F)F)c3)o2)C(=O)Cc2ccc(OC)cc2)c2cc(OCCCO)ccc2N1C(=O)c1ccc2ccccc2c1` (some centres not stated) showed a composite z-score of -0.128.

`CN(C)CCCCCCNC(=O)[C@@H]1C[C@@H]2C(=O)N[C@@H](CCCC[N+](C)(C)C)C(=O)N2[C@@H]1c1ccc(O)cc1` registered a composite z-score of -0.589.

In turn, `CC(C)CNC(=O)[C@@]1(Cc2ccccc2I)c2ccccc2C(=O)N(Cc2ccccc2C(F)(F)F)[C@H]1c1ccc(CO)cc1` showed a composite z-score of -0.128.

Turning to `C=CC[C@]1(C(N)=O)N=C(c2ccc(OCCCO)cc2)O[C@H]1c1ccccc1`, the composite z-score was -0.168.

In turn, `COCCCNC(=O)[C@@]1(Sc2ccc(C)cc2)CC(=O)N(Cc2ccccc2Cl)[C@@H]1c1ccc(CO)cc1` registered a composite z-score of -0.0331.

In turn, `CCCC=C(CCC)[C@@H](NC(=O)OCC(C)C)c1ccccc1` showed a composite z-score of 0.613.

`OCC1C=C(/C=C/c2ccccc2)CN1Cc1ccccc1Br` (configuration not stated) yielded a composite z-score of 0.126.

For the compound `CN1C(=O)C2C=CC(C(O)C=Cc3ccc([N+](=O)[O-])cc3)N(Nc3ccccc3)C2C1=O` (configuration not stated), the composite z-score came to 0.0497.

As to `COC(=O)[C@@]1(Cc2ccccc2)[C@H]2c3cc(C(=O)N4CCCC4)n(Cc4ccc(O)c(OC)c4)c3C[C@H]2CN1C(=O)c1ccccc1`, the composite z-score came out at 0.198.

Compound `CN(C)CCCCCCNC(=O)[C@@H]1C[C@@H]2C(=O)N3CCC[C@H]3C(=O)N2[C@@H]1c1ccc(O)cc1` registered a composite z-score of 0.138.

Compound `C[N+](C)(C)CCCC[C@@H]1NC(=O)[C@H]2C[C@@H](C(=O)NCCCCCCNC(=O)CS)[C@@H](c3ccc(O)cc3)N2C1=O` gave a composite z-score of -0.024.

As for `COC(=O)C(CC#Cc1ccc2c(c1)[C@]1(C(=O)N2)[C@H](c2ccccc2OCCO)N2[C@H](c3ccccc3)[C@H](c3ccccc3)OC(=O)[C@H]2[C@@H]1C(=O)O)C(=O)OC`, the composite z-score was found to be 0.29.

In turn, `NCCCCCNC(=O)[C@H]1C[C@H]2C(=O)N3CCC[C@H]3C(=O)N2[C@H]1c1ccc(O)cc1` yielded a composite z-score of 0.336.

Compound `C=CCC(OC(C)=O)[C@@H]1[C@@H](N(Cc2ccc(-c3ccccc3)cc2)C(=O)Cc2ccc(F)cc2)c2cc(OCCCO)ccc2N1C(=O)c1ccc2ccccc2c1` (some centres not stated) yielded a composite z-score of 0.0464.

`CCOc1ccc(N2C(=O)CSC2c2cccc([N+](=O)[O-])c2)cc1` (configuration not stated) showed a composite z-score of -0.0448.

Take `C=C(CCCC)/C(=C/C[C@H](OC(C)=O)c1ccccc1OCCO)c1cnc2ccccc2c1`: the composite z-score was -0.157.

`C=CC[C@]1(C(N)=O)COC(c2ccc(OCCCO)cc2)=N1`: the composite z-score stood at 0.027.
